These results are taken from paper PMC4336329 (PLoS ONE, 2015).

Out of some 310,000 compounds screened, about 14,000 (4.5%) showed an effect of 50% or more. Effects have a minus sign here. Many of the other results were omitted from the sample, so strong results are more common in it than they were.
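Further: peak tail current of the secondary pulse compared with the same well before compound.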

The test deals with human ether-à-go-go-related gene (hERG) potassium channel (human, UniProt Q12809). Put plainly: primary screen, population patch clamp on CHO cells stably expressing hERG; higher = less effect of the substance.
Sequence of human ether-à-go-go-related gene (hERG) potassium channel (Q12809 whole entry, looked up): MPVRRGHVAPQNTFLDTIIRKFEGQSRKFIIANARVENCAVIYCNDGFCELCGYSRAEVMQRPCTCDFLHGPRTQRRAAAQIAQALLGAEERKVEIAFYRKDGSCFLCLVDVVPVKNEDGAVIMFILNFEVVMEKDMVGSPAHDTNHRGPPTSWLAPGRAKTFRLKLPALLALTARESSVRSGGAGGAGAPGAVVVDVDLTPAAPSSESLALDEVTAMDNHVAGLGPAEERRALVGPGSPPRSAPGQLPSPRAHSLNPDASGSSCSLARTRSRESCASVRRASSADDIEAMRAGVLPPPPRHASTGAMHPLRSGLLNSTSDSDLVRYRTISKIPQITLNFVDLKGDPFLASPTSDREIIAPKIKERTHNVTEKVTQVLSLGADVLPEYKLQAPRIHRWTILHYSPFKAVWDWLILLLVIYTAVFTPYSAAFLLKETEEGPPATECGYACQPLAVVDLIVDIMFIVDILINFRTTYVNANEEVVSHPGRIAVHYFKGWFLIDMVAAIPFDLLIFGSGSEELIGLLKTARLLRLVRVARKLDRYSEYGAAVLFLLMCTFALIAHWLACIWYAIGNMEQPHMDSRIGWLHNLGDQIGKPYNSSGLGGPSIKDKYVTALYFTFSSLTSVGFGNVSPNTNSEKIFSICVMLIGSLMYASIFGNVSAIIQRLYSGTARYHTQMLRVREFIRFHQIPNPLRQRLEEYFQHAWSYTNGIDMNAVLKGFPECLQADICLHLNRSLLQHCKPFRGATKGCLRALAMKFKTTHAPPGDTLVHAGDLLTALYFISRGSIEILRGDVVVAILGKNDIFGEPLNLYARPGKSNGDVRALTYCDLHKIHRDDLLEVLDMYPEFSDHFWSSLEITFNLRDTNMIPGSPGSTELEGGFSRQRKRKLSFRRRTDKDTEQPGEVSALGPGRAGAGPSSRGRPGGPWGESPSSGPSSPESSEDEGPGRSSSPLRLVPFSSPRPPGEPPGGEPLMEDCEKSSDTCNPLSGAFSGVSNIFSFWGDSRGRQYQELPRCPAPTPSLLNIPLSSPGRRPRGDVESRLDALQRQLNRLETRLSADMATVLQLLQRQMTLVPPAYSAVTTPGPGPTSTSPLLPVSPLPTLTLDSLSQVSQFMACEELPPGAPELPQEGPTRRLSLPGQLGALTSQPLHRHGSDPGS
For `O=C(COC(=O)c1cccc(S(=O)(=O)NCc2ccccc2)c1)Nc1ccccc1OC(F)F`, the “hERG current change (%, negative = inhibition) at 10uM” value is 11.5%.

In the case of `CSc1ccccc1OCc1cc(C(=O)N2CCC[C@H]2C(N)=O)no1`, the “hERG current change (%, negative = inhibition) at 10uM” value turned out to be 5.26%.

Regarding `CCOC(=O)c1[nH]ncc1CN1CCCC(C(=O)c2ccc(SC)cc2)C1` (stereo not drawn), the “hERG current change (%, negative = inhibition) at 10uM” value is -73%.

Regarding `O=C(c1ccco1)N1CCN(S(=O)(=O)c2cccc([N+](=O)[O-])c2)CC1`, the “hERG current change (%, negative = inhibition) at 10uM” value was -20.7%.

On to `COc1cc(C)c(CNc2cccc(C)c2)cc1C`, for which the “hERG current change (%, negative = inhibition) at 10uM” value is reported as 2.74%.

Turning to `O=C(OCC(=O)c1ccc([N+](=O)[O-])cc1)/C(=C/c1ccc(Cl)cc1)NC(=O)c1ccccc1`, the “hERG current change (%, negative = inhibition) at 10uM” value was -63.3%.

In the case of `CC1(C(=O)NCC2CCCO2)Oc2cccnc2NC1=O` (stereo not drawn), the “hERG current change (%, negative = inhibition) at 10uM” value is 5.86%.

As for `O=C(CSc1nnnn1-c1ccc(O)cc1)Nc1ccc(N2CCOCC2)c(Cl)c1`, the “hERG current change (%, negative = inhibition) at 10uM” value is recorded as -1.58%.

In the case of `CCc1noc(C)c1C(=O)N1CCN(S(=O)(=O)c2cccs2)CC1`, the “hERG current change (%, negative = inhibition) at 10uM” value was -23.5%.

In the case of `O=C(C1CCN(S(=O)(=O)c2cnc[nH]2)CC1)N1CCN(c2ccc([N+](=O)[O-])cc2)CC1`, the “hERG current change (%, negative = inhibition) at 10uM” value is given as -1.78%.

As to `Cc1noc(C)c1C(=O)Nc1nc(-c2ccccc2Cl)cs1`, the “hERG current change (%, negative = inhibition) at 10uM” value came to -0.869%.

Turning to `O=C(Nc1ccc(Cl)c(S(=O)(=O)N2CCOCC2)c1)c1ccc2c(c1)OCCO2`, the “hERG current change (%, negative = inhibition) at 10uM” value was 12.6%.

Consider `Cc1ccc(CNC(=O)C2CCCN(c3ncnc4c3nc3n4CCCCC3)C2)cc1` (stereo not drawn), for which the “hERG current change (%, negative = inhibition) at 10uM” value was -49%.

Take `COc1ccc2ncn(-c3ccccc3)c2c1`: the “hERG current change (%, negative = inhibition) at 10uM” value is reported as -7.39%.

For the compound `C=CCN1C(=O)S/C(=C/c2ccc(Sc3nc4ccccc4[nH]3)o2)C1=O`, the “hERG current change (%, negative = inhibition) at 10uM” value is 3.61%.

For the compound `COc1ccc(CN(C)C(=O)CCCNC(=O)c2ccc(Cl)cc2)cc1`, the “hERG current change (%, negative = inhibition) at 10uM” value is -26.6%.

Consider `C=CCn1c(SCC(=O)Nc2cccc3ccccc23)nc(O)c(CC)c1=O`, for which the “hERG current change (%, negative = inhibition) at 10uM” value was 3.7%.

For the compound `NCc1nc(-c2ccc(Cl)cc2)no1`, the “hERG current change (%, negative = inhibition) at 10uM” value amounted to 11.2%.

As to `COc1ccc(N2C(=NC(=O)C3CCCO3)SC3CS(=O)(=O)CC32)cc1` (stereo not drawn), the “hERG current change (%, negative = inhibition) at 10uM” value is given as 5.78%.

In the case of `CCCCc1ccc(N=N/C(C(=O)Nc2ccc(NC(C)=O)cc2OC)=C(/C)O)cc1`, the “hERG current change (%, negative = inhibition) at 10uM” value was -50.2%.

Turning to `Cc1ccccc1NC(=O)c1cccc(S(=O)(=O)N2CCOCC2)c1`, the “hERG current change (%, negative = inhibition) at 10uM” value was 31.9%.

On to `O=S(=O)(c1cccc(-c2cn3cc(Cl)ccc3n2)c1)N1CCOCC1`, for which the “hERG current change (%, negative = inhibition) at 10uM” value is recorded as -23.1%.

For `COc1ccc(CCNC(=O)c2cnc3ccccn3c2=O)cc1`, the “hERG current change (%, negative = inhibition) at 10uM” value is listed as -22.3%.

For `CCN1C(=O)[C@H]2[C@@H](c3ccc(-c4ccc(OC)cc4)cc3)N[C@@](Cc3ccccc3)(C(=O)OC)[C@H]2C1=O.O=C(O)C(F)(F)F`, the “hERG current change (%, negative = inhibition) at 10uM” value is on record as 3.09%.

`O=C(C1CCCN(S(=O)(=O)c2cccc3cccnc23)C1)N1CCN(c2ccccc2F)CC1` (stereo not drawn): the “hERG current change (%, negative = inhibition) at 10uM” value was -75.5%.

On to `COc1ccc(/C=N/Nc2cc(C)nc3ccc(OC)cc23)c(OC)c1`, for which the “hERG current change (%, negative = inhibition) at 10uM” value is -50.1%.

`O=C(NCCc1ccc(F)cc1)C(=O)NCC1CCCN1S(=O)(=O)c1ccccc1` (stereo not drawn): the “hERG current change (%, negative = inhibition) at 10uM” value is given as -61.7%.

For the compound `C/C(=C\C(=O)c1sccc1Cl)N(C)C`, the “hERG current change (%, negative = inhibition) at 10uM” value is listed as 0.12%.

On to `NC(=O)C1CCN(c2ccnc3cc(Cl)ccc23)CC1`, for which the “hERG current change (%, negative = inhibition) at 10uM” value was -51.6%.

`Cc1cc(C(=O)OCC(=O)Nc2nccs2)c2ccccc2n1`: the “hERG current change (%, negative = inhibition) at 10uM” value was 1.22%.

Regarding `COc1ccc(CC(=O)Nc2nc3ccccc3s2)cc1S(=O)(=O)N1CCOCC1`, the “hERG current change (%, negative = inhibition) at 10uM” value is on record as -65.9%.

Consider `CCN(CC)c1nc(Nc2ccc([N+](=O)[O-])cc2)nc(N(CC)CC)n1`, for which the “hERG current change (%, negative = inhibition) at 10uM” value is reported as 11.1%.

As to `CCOC(=O)CSc1nc(NCc2ccco2)c2ccccc2n1`, the “hERG current change (%, negative = inhibition) at 10uM” value was -56.1%.

For `CC(=O)c1ccc(NC(=O)CN2CCC(NC(=O)C3CCCCC3)CC2)cc1`, the “hERG current change (%, negative = inhibition) at 10uM” value is recorded as -6.72%.

Consider `CC(C)(C)N1CC(c2nc3ccccc3n2Cc2ccccc2)CC1=O` (stereo not drawn), for which the “hERG current change (%, negative = inhibition) at 10uM” value is given as -47.2%.

For the compound `CCC/C(=N\NC(=O)C1CC1)c1ccc(Br)cc1`, the “hERG current change (%, negative = inhibition) at 10uM” value is recorded as 11.9%.

Regarding `CN1CCN(/C=C2\SC(=S)NC2=O)CC1`, the “hERG current change (%, negative = inhibition) at 10uM” value was 11.6%.

Consider `O=C(CNC1CCCCCC1)Nc1ccc(S(=O)(=O)NC2CC2)cc1`, for which the “hERG current change (%, negative = inhibition) at 10uM” value is listed as 1.98%.

Regarding `Cc1ccccc1C(=O)c1cccn1CC(=O)NCCCN1CC(C)CC(C)C1` (stereo not drawn), the “hERG current change (%, negative = inhibition) at 10uM” value is listed as -72.1%.

Regarding `COc1ccc(S(=O)(=O)N2CCCC2C(=O)Nc2ccc(C)cc2)cc1` (stereo not drawn), the “hERG current change (%, negative = inhibition) at 10uM” value is -15.3%.

With `COc1cc(Cl)c(C)cc1NC(=O)CSc1cc(Cl)ccc1Cl`, the “hERG current change (%, negative = inhibition) at 10uM” value was determined as 7.31%.

Consider `CCCNC(=O)CS(=O)(=O)Cc1nc(-c2ccccc2C)oc1C`, for which the “hERG current change (%, negative = inhibition) at 10uM” value is recorded as 3.88%.

With `CC(C)(C)NC(=O)c1ccc2c(c1)C1C3CCC(C3)C1C(c1ccccc1)N2` (stereo not drawn), the “hERG current change (%, negative = inhibition) at 10uM” value is 5.59%.

On to `CCC(=O)OC1(C)C(=O)C2=COC(c3ccc(OC)cc3)=CC2=C(Br)C1=O` (stereo not drawn), for which the “hERG current change (%, negative = inhibition) at 10uM” value is 1.2%.

Consider `CN(C)c1nc(N)c([N+](=O)[O-])c(NCC2CCCO2)n1` (stereo not drawn), for which the “hERG current change (%, negative = inhibition) at 10uM” value came out at 7.07%.

Consider `CS(=O)(=O)c1ccccc1C(=O)Nc1cc(Cl)ccc1-n1cncn1`, for which the “hERG current change (%, negative = inhibition) at 10uM” value was found to be 13.4%.

Consider `CCOc1ccccc1C(=O)N(CN1CCCC1=O)c1cccc(Cl)c1`, for which the “hERG current change (%, negative = inhibition) at 10uM” value is given as -3.65%.

Consider `COc1ccc(CCNC/C=C/c2ccccc2)cc1.Cl`, for which the “hERG current change (%, negative = inhibition) at 10uM” value was -51.4%.

Consider `COc1ccc2c(CC(=O)OCC(=O)c3ccc(F)cc3)coc2c1`, for which the “hERG current change (%, negative = inhibition) at 10uM” value was determined as 6.5%.

For `C#CCOCCOCCOCCNc1nc(N2CCN(C(=O)CCCCCCCCCCNC(=O)Cn3cc(C[C@@H](C)O)nn3)CC2)nc(N2CCN(C(=O)CCCCCCCCCCNC(=O)[C@H](CCCN=C(N)N)n3cc(C[C@@H](C)CC)nn3)CC2)n1`, the “hERG current change (%, negative = inhibition) at 10uM” value is recorded as 3.82%.

In the case of `CCN1CCCC1CNc1ncnc2c1[nH]c1ccc(Cl)cc12` (stereo not drawn), the “hERG current change (%, negative = inhibition) at 10uM” value is recorded as -77.1%.

On to `CCOc1ccc2oc(C(=O)NCC3CCCO3)c(C)c2c1` (stereo not drawn), for which the “hERG current change (%, negative = inhibition) at 10uM” value is on record as 11%.

In the case of `COc1ccc(S(=O)(=O)N2CCN(Cc3c[nH]c4ccccc34)CC2)cc1`, the “hERG current change (%, negative = inhibition) at 10uM” value is reported as -24.9%.

For `COc1cc(O)c(C(CCN2CCN(c3ccccc3)CC2)c2ccc3c(c2)OCO3)c(OC)c1` (stereo not drawn), the “hERG current change (%, negative = inhibition) at 10uM” value is given as -16.6%.

For `CC(C)n1cc([C@@H]2C[C@H]3CN(Cc4cccc(Cl)c4)C(=O)[C@]34CCCN24)cn1`, the “hERG current change (%, negative = inhibition) at 10uM” value is on record as -33.7%.

Turning to `CCc1nc2cc(Cl)c(Cl)cc2[nH]1`, the “hERG current change (%, negative = inhibition) at 10uM” value was 2.59%.

Regarding `COc1cc(C(=O)N2CCN(C3CCC(C)CC3)CC2)cc(OC)c1OC.O=C(O)C(=O)O` (stereo not drawn), the “hERG current change (%, negative = inhibition) at 10uM” value was 8.29%.
